About 2,000 (36%) of roughly 5,500 compounds were called active. About 18% were inconclusive and are not listed. No stated cut-off is given here; in the data, active means normalized growth mostly below about 0.91 (no sharp cut-off); inconclusive means no clear call, values can overlap the other calls; inactive means mostly above about 0.92. Some of the results follow.
Test: chemical genetic growth profiling, strain panel (AID 1159580);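 further: tested at 20 µM; growth read once vehicle control cultures reached saturation at 30 °C; 1 = growth at the plate median or of vehicle wells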
Conditions: growth OD

Measured: normalized growth

N#C/C(=C\c1cccc(O)c1)C(=O)O
inactive: S. cerevisiae deletion strains, locus YJR075W, strain HOC1, stronger effect = lower value 0.98 | S. cerevisiae deletion strains, locus YKL009W, strain mrt4, stronger effect = lower value 0.989 | S. cerevisiae deletion strains, locus YKL068W, stronger effect = lower value 0.998 | S. cerevisiae deletion strains, locus YKL085W, strain MDH1 (second series), stronger effect = lower value 0.951 | S. cerevisiae deletion strains, locus YKL085W, strain MDH1, stronger effect = lower value 0.951 | S. cerevisiae deletion strains, locus YKL160W, strain elf1, stronger effect = lower value 0.977 | S. cerevisiae deletion strains, locus YKL190W, strain CNB1, stronger effect = lower value 0.99 | S. cerevisiae deletion strains, locus YKR001C, strain vps1, stronger effect = lower value 1 | S. cerevisiae deletion strains, locus YKR026C, strain gcn3, stronger effect = lower value 1 | S. cerevisiae deletion strains, locus YKR091W, strain srl3, stronger effect = lower value 0.976 | S. cerevisiae deletion strains, locus YLL001W, strain dnm1, stronger effect = lower value 1.03 | S. cerevisiae deletion strains, locus YLL026W, stronger effect = lower value 0.974 | S. cerevisiae deletion strains, locus YLL041C, strain sdh2, stronger effect = lower value 0.984 | S. cerevisiae deletion strains, locus YLR027C, strain aat2, stronger effect = lower value 0.985 | S. cerevisiae deletion strains, locus YLR039C, strain RIC1, stronger effect = lower value 1.01 | S. cerevisiae deletion strains, locus YLR058C, strain SHM2, stronger effect = lower value 0.979 | S. cerevisiae deletion strains, locus YLR102C, strain apc9, stronger effect = lower value 0.988 | S. cerevisiae deletion strains, locus YLR113W, strain HOG1, stronger effect = lower value 0.971 | S. cerevisiae deletion strains, locus YLR221C, strain rsa3, stronger effect = lower value 1.02 | S. cerevisiae deletion strains, locus YLR258W, strain gsy2, stronger effect = lower value 0.977 | S. cerevisiae deletion strains, locus YLR262C, strain YPT6 (second series), stronger effect = lower value 0.974 | S. cerevisiae deletion strains, locus YLR262C, strain YPT6, stronger effect = lower value 0.957 | S. cerevisiae deletion strains, locus YLR268W, strain sec22, stronger effect = lower value 0.987 | S. cerevisiae deletion strains, locus YLR320W, strain mms22, stronger effect = lower value 1.03 | S. cerevisiae deletion strains, locus YLR330W, strain CHS5, stronger effect = lower value 0.989 | S. cerevisiae deletion strains, locus YLR342W, strain FKS1 (second series), stronger effect = lower value 1.09 | S. cerevisiae deletion strains, locus YLR342W, strain FKS1, stronger effect = lower value 0.99 | S. cerevisiae deletion strains, locus YLR357W, strain rsc2, stronger effect = lower value 0.988 | S. cerevisiae deletion strains, locus YLR370C, strain arc18, stronger effect = lower value 0.978 | S. cerevisiae deletion strains, locus YLR371W, strain rom2, stronger effect = lower value 1 | S. cerevisiae deletion strains, locus YLR384C, strain iki3, stronger effect = lower value 0.991 | S. cerevisiae deletion strains, locus YLR418C, strain cdc73, stronger effect = lower value 0.964 | S. cerevisiae deletion strains, locus YML016C, strain PPZ1, stronger effect = lower value 1 | S. cerevisiae deletion strains, locus YML032C, strain rad52, stronger effect = lower value 1.02 | S. cerevisiae deletion strains, locus YML120C, strain ndi1, stronger effect = lower value 0.992 | S. cerevisiae deletion strains, locus YML124C, strain tub3, stronger effect = lower value 1 | S. cerevisiae deletion strains, locus YMR058W, strain fet3, stronger effect = lower value 0.997 | S. cerevisiae deletion strains, locus YMR078C, strain ctf18, stronger effect = lower value 0.996 | S. cerevisiae deletion strains, locus YMR125W, strain sto1, stronger effect = lower value 0.991 | S. cerevisiae deletion strains, locus YMR129W, stronger effect = lower value 0.964 | S. cerevisiae deletion strains, locus YMR205C, strain PFK2, stronger effect = lower value 1.02 | S. cerevisiae deletion strains, locus YMR223W, strain ubp8, stronger effect = lower value 1.05 | S. cerevisiae deletion strains, locus YMR231W, strain pep5, stronger effect = lower value 0.991 | S. cerevisiae deletion strains, locus YMR263W, strain SAP30, stronger effect = lower value 0.979 | S. cerevisiae deletion strains, locus YMR307W, strain GAS1, stronger effect = lower value 1.08 | S. cerevisiae deletion strains, locus YNL067W, strain RPL9B, stronger effect = lower value 0.989 | S. cerevisiae deletion strains, locus YNL071W, strain lat1, stronger effect = lower value 0.997 | S. cerevisiae deletion strains, locus YNL128W, strain TEP1, stronger effect = lower value 0.928 | S. cerevisiae deletion strains, locus YNL153C, strain GIM3, stronger effect = lower value 0.984 | S. cerevisiae deletion strains, locus YNL183C, strain NPR1, stronger effect = lower value 0.915 | S. cerevisiae deletion strains, locus YNL209W, strain ssb2, stronger effect = lower value 1 | S. cerevisiae deletion strains, locus YNL233W, strain BNI4, stronger effect = lower value 1.01 | S. cerevisiae deletion strains, locus YNL248C, strain rpa49, stronger effect = lower value 0.963 | S. cerevisiae deletion strains, locus YNL250W, strain rad50, stronger effect = lower value 0.991 | S. cerevisiae deletion strains, locus YNL271C, strain bni1, stronger effect = lower value 1.01 | S. cerevisiae deletion strains, locus YNL298W, strain CLA4, stronger effect = lower value 1 | S. cerevisiae deletion strains, locus YNL307C, strain MCK1, stronger effect = lower value 1.03 | S. cerevisiae deletion strains, locus YNL322C, strain KRE1 (second series), stronger effect = lower value 0.952 | S. cerevisiae deletion strains, locus YNL322C, strain KRE1, stronger effect = lower value 0.979 | S. cerevisiae deletion strains, locus YNR049C, strain mso1, stronger effect = lower value 0.961 | S. cerevisiae deletion strains, locus YNR052C, strain pop2, stronger effect = lower value 0.995 | S. cerevisiae deletion strains, locus YOL006C, strain TOP1, stronger effect = lower value 0.975 | S. cerevisiae deletion strains, locus YOL012C, strain htz1 1.3 | S. cerevisiae deletion strains, locus YOL147C, strain pex11, stronger effect = lower value 0.994 | S. cerevisiae deletion strains, locus YOR001W, strain rrp6, stronger effect = lower value 1.02 | S. cerevisiae deletion strains, locus YOR061W, strain CKA2, stronger effect = lower value 0.96 | S. cerevisiae deletion strains, locus YOR069W, strain VPS5, stronger effect = lower value 0.997 | S. cerevisiae deletion strains, locus YOR070C, strain gyp1, stronger effect = lower value 0.993 | S. cerevisiae deletion strains, locus YOR080W, strain dia2, stronger effect = lower value 0.984 | S. cerevisiae deletion strains, locus YOR083W, strain WHI5, stronger effect = lower value 0.916 | S. cerevisiae deletion strains, locus YOR106W, strain vam3, stronger effect = lower value 0.924 | S. cerevisiae deletion strains, locus YOR136W, strain idh2, stronger effect = lower value 1.01 | S. cerevisiae deletion strains, locus YOR144C, strain elg1, stronger effect = lower value 0.989 | S. cerevisiae deletion strains, locus YOR184W, strain ser1, stronger effect = lower value 1.06 | S. cerevisiae deletion strains, locus YOR231W, strain MKK1, stronger effect = lower value 0.973 | S. cerevisiae deletion strains, locus YOR265W, strain rbl2, stronger effect = lower value 0.964 | S. cerevisiae deletion strains, locus YOR270C, strain vph1, stronger effect = lower value 0.997 | S. cerevisiae deletion strains, locus YOR290C, strain snf2, stronger effect = lower value 0.967 | S. cerevisiae deletion strains, locus YOR316C, strain cot1, stronger effect = lower value 0.986 | S. cerevisiae deletion strains, locus YPL051W, strain arl3, stronger effect = lower value 0.981 | S. cerevisiae deletion strains, locus YPL055C, strain LGE1, stronger effect = lower value 0.96 | S. cerevisiae deletion strains, locus YPL078C, strain atp4, stronger effect = lower value 0.991 | S. cerevisiae deletion strains, locus YPL106C, strain sse1, stronger effect = lower value 0.961 | S. cerevisiae deletion strains, locus YPL240C, strain hsp82, stronger effect = lower value 0.986 | S. cerevisiae deletion strains, locus YPL241C, strain CIN2, stronger effect = lower value 0.987 | S. cerevisiae deletion strains, locus YPL256C, strain CLN2, stronger effect = lower value 0.977 | S. cerevisiae deletion strains, locus YPR119W, strain clb2, stronger effect = lower value 0.987 | S. cerevisiae deletion strains, locus YPR141C, strain kar3, stronger effect = lower value 0.975 | S. cerevisiae deletion strains, locus YPR163C, strain tif3, stronger effect = lower value 0.998 | S. cerevisiae deletion strains, locus YPR167C, strain met16, stronger effect = lower value 0.981 | S. cerevisiae deletion strains, strain wtn01, stronger effect = lower value 0.98 | S. cerevisiae strains, strain wild type, stronger effect = lower value 1.02
